Data from the supplement of paper PMC10670038.
Counter-ions that a name gives are not always drawn. ± gives the standard deviation of the averaged measurements. In all, about 2,000 compounds were measured (“relative cell viability vs DMSO, compound alone”: median about 1.1, lowest 2% from about 0.29 on). For the sample, the lowest values were picked, then their nearest neighbours and some compounds at random.

Tested on: TE10
Experiment: relative cell viability vs DMSO, compound alone (fraction); TE10 is an esophageal squamous carcinoma line; higher = less cytotoxic
Details: 2 µM; 48 h
Method: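 TE10 ESCC cells (1,000/well, 384-well plates) were treated with Selleck bioactive library compounds at 2 uM alone for 48 h. Viability was read by CellTiter-Glo and expressed relative to DMSO wells. Two technical replicates (A, B).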

Compound	relative cell viability
O=C(Cc1ccc(-c2ccc(OCCN3CCOCC3)cc2)cn1)NCc1ccccc1	0.816 ± 0.05
C[C@H](N[C@@H](CCc1ccccc1)C(=O)O)C(=O)N1CCC[C@H]1C(=O)O [Enalaprilat Dihydrate]	1.12 ± 0.029
COC(=O)[C@H](Cc1ccccc1)NC(=O)[C@@H](N)CC(=O)O [Aspartame]	1.06 ± 0.036
COC[C@H](NC(=O)c1cnc(C)s1)C(=O)N[C@@H](COC)C(=O)N[C@@H](Cc1ccccc1)C(=O)[C@@]1(C)CO1 [Oprozomib (ONX 0912)]	0.0586 ± 0.0043
CC(C)C[C@H](NC(=O)[C@H](CCc1ccccc1)NC(=O)CN1CCOCC1)C(=O)N[C@@H](Cc1ccccc1)C(=O)N[C@@H](CC(C)C)C(=O)[C@@]1(C)CO1 [Carfilzomib (PR-171)]	0.0894 ± 0.0027
CC(C)CC(CC(=O)NO)C(=O)N[C@@H](Cc1ccc2ccccc2c1)C(=O)N[C@@H](C)C(=O)NCCN (stereo partly specified)	1.04 ± 0.077
CC(=O)NC(Cc1ccc(O)cc1)C(=O)NC(CCCN=C(N)N)C(=O)NC(Cc1ccccc1)C(N)=O (stereo unspecified)	0.828 ± 0.052
CC(C)c1nc(CN(C)C(=O)N[C@@H](CCN2CCOCC2)C(=O)N[C@H](CC[C@H](Cc2ccccc2)NC(=O)OCc2cncs2)Cc2ccccc2)cs1 [Cobicistat (GS-9350)]	1.11 ± 0.05
COc1ccc(C[C@H](NC(=O)[C@H](C)NC(=O)CN2CCOCC2)C(=O)N[C@@H](Cc2ccccc2)C(=O)[C@@]2(C)CO2)cc1	0.0804 ± 0.0014
O=C(NCC1(c2nc(-c3ccccc3)cs2)CCOCC1)c1cccc(-c2noc(C(F)(F)F)n2)c1	0.8055 ± 0.0031
C/C(=N\NC(=O)c1cccc(S(=O)(=O)N2CCOCC2)c1)c1cc(Cl)ccc1O	0.87899 ± 0.00067
CC1(COc2ccc3c(c2)ncn3-c2ccc3cccc(N4CCC(N)CC4)c3n2)COC1	1.1 ± 0.033
O=C(NCc1ccc(Oc2ccccc2)cc1)c1nc(-c2cc(Br)c(O)c(Br)c2)no1	1.17 ± 0.012
CNC(=C[N+](=O)[O-])NCCSCc1csc(CN(C)C)n1 [Nizatidine]	1.08 ± 0.056
CC(=O)N[C@H]1[C@H]([C@H](O)[C@H](O)CO)OC(C(=O)O)=C[C@@H]1NC(=N)N [Zanamivir]	1.13 ± 0.049
CO/N=C(\C(=O)N[C@@H]1C(=O)N2C(C(=O)OCOC(=O)C(C)(C)C)=C(/C=C\c3scnc3C)CS[C@H]12)c1csc(N)n1 [Cefditoren Pivoxil]	0.991 ± 0.099
C[C@]12C=CC(=O)C=C1CC[C@H]1[C@@H]3C[C@@H](O)[C@](O)(C(=O)CO)[C@@]3(C)C[C@H](O)[C@@]12F [Triamcinolone]	0.9665 ± 0.0039
OC[C@@H](O)[C@@H](O)[C@@H](O)CO [Ribitol]	1.126 ± 0.0056
CC(=O)Nc1ccccc1 [Acetanilide]	0.976 ± 0.25
CC(C)(C)C(=O)Nc1ccc2c(c1)C(=O)C(=O)c1ccccc1-2	0.0653 ± 0.0041
CC1=CC(=O)c2ccccc2C1=O [Menadione]	0.981 ± 0.01
O=C(Nc1cccc(C(F)(F)F)c1)Nc1cc(S(=O)(=O)NC2CC2)ccc1-c1ccsc1	0.982 ± 0.031
Cn1c2ccccc2c2c3c(c4c5ccccc5n(CCC#N)c4c21)CNC3=O	1 ± 0.081

Compound	relative cell viability
CN1CCc2nc(C(=O)N[C@@H]3C[C@@H](C(=O)N(C)C)CC[C@@H]3NC(=O)C(=O)Nc3ccc(Cl)cn3)sc2C1 [Edoxaban]	1.09 ± 0.014
NC(=O)C1CCCc2c1[nH]c1ccc(Cl)cc21 (stereo unspecified) [EX 527 (Selisistat)]	0.983 ± 0.2
CCOC(=O)c1ccc(NC(=O)O[C@H]2[C@H](OC(=O)Nc3ccc4c(c3)OCO4)[C@@H](OC(=O)Nc3ccc4c(c3)OCO4)[C@@H](OC)O[C@@H]2CO)cc1	1.16 ± 0.047
Cn1cc(-c2ccc3ncc(Cc4ccc5ncccc5c4)n3n2)cn1	1.13 ± 0.055
COc1ccc(C[C@H](N)C(=O)N[C@H]2[C@@H](O)[C@H](n3cnc4c(N(C)C)ncnc43)O[C@@H]2CO)cc1 [Puromycin 2HCl]	0.133 ± 0.042
CNc1ncnc2c1ncn2[C@@H]1O[C@H](CO)[C@@H](O)[C@H]1O [N6-methyladenosine (m6A)]	0.9679 ± 0.0062
COc1nc(N)nc2c1ncn2[C@@H]1O[C@H](CO)[C@@H](O)[C@@H]1O [Nelarabine]	1.11 ± 0.05
CN(C)Cc1cccc(N=C(c2ccccc2)c2c(O)[nH]c3cc(C(=O)N(C)C)ccc23)c1	0.903 ± 0.035
COc1cc2c(NC3CCN(CC4CCCCC4)CC3)nc(N3CCCN(C(C)C)CC3)nc2cc1OCCCN1CCCCC1	1 ± 0.13
O=C(O)CCCC[C@@H]1SC[C@@H]2NC(=O)N[C@@H]21 [Biotin (Vitamin B7)]	0.999 ± 0.036
CN[C@@H]1[C@H](O)[C@H](NC)[C@H]2O[C@@]3(O)C(=O)C[C@@H](C)O[C@H]3O[C@@H]2[C@H]1O [Spectinomycin HCl]	1.03 ± 0.12
CN(C)c1cc(NC(=O)CNC(C)(C)C)c(O)c2c1CC1CC3C(N(C)C)C(=O)C(C(N)=O)=C(O)C3(O)C(=O)C1=C2O (stereo unspecified) [Tigecycline]	1.111 ± 0.0089
Cn1cc(/C=C/C(=O)c2cccc(F)c2)cc1/C=C/C(=O)NO	1.11 ± 0.077
O=C(C=Cc1ccccc1)NC(NC(=S)Nc1ccc(Cl)cc1)C(Cl)(Cl)Cl (stereo unspecified)	1.07 ± 0.03
O=C(/C=C/c1cccc(S(=O)(=O)Nc2ccccc2)c1)NO [Belinostat (PXD101)]	0.216 ± 0.0062
CC(=O)Oc1cc2c(s1)CCN(C(C(=O)C1CC1)c1ccccc1F)C2 (stereo unspecified) [Prasugrel]	1.139 ± 0.0097
COc1cc(Nc2ncc(F)c(Nc3ccc4c(n3)NC(=O)C(C)(C)O4)n2)cc(OC)c1OC	0.96 ± 0.015
COc1cc(Nc2ncc(F)c(Nc3ccc4c(n3)NC(=O)C(C)(C)O4)n2)cc(OC)c1OC [R406 (free base)]	0.844 ± 0.051
Cc1c(C(=O)Nc2ccc(N3CCC(N4CCOCC4)CC3)c(C#N)c2)cnn1-c1ccc(Cl)cc1	1.08 ± 0.024
Cc1c(C(=O)Nc2ccc(Oc3ccnc4[nH]cc(-c5ccccc5)c34)c(F)c2)c(=O)n(-c2ccc(F)cc2)n1C	1 ± 0.027
Nc1nc(N)c(N=O)c(OCC2CCCCC2)n1	1.03 ± 0.023
O=C(Cc1ccccc1)Nc1nnc(CCSCCc2nnc(NC(=O)Cc3ccccc3)s2)s1	0.866 ± 0.049
CCCc1nn(C)c2c(=O)[nH]c(-c3cc(S(=O)(=O)N4CCN(C)CC4)ccc3OCC)nc12 [Sildenafil Citrate]	1.2 ± 0.029
